CYP2C19 inhib: inhibitors of human CYP2C19; P33261; CYP2C19 Supersomes, luciferin-H EGE luminescence, 30 min; inhibition, % at 5 µM; 96,000 compounds, 21% hits; AID 778;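 active = CYP2C19 inhibition above a set limit at 5 µM in the primary screen, cut at about 50% in these data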
CYP2C9 activ: increases human cytochrome P450 2C9 activity. recombinant CYP2C9, luciferin-H conversion, luminescence; stronger effect = higher value; factor 1 = untreated enzyme, 0 = blocked. activation factor at 5 µM. 96,000 compounds, 1.4% hits. AID 1024;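 active = activation factor of 2 or more for CYP2C9 at a 5 µM dose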
Target sequence (P11712 whole entry, looked up): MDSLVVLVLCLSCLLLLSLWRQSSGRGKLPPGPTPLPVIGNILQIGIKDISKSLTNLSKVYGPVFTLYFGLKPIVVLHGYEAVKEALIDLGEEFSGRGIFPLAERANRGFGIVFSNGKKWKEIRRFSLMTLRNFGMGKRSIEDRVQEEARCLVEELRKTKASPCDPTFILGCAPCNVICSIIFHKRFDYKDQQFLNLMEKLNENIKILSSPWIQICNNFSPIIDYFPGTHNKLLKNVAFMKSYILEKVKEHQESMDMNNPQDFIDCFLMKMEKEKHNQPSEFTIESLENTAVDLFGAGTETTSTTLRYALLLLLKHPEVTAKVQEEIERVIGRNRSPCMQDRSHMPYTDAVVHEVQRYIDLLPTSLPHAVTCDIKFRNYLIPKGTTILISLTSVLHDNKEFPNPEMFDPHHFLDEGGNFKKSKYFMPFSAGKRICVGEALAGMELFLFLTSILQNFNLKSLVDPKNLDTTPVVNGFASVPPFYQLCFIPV
F-actin modifier: cytoskeleton assembly modification. HUVEC TNFa F-actin phalloidin imaging, high content. inhibition, % at 2 µM. AID 836. 91,000 compounds, 0.18% hits;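 active = inhibition above the batch mean plus 3 SD and confirmed as a hit by visual image inspection, cut at about 30% in these data, passing the limit was not always enough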
E-sel TNF inh: blocks E-selectin expression induced by TNF alpha | inhibition, % at 2 µM | 120,000 compounds, 0.71% hits | HUVEC TNFa-induced E-selectin immunofluorescence, high content;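 active = inhibition above the batch mean plus 3 SD, and confirmed as a hit on visual image review, cut at about 43% in these data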
CYP2C9 inh: human CYP2C9 inhibition; P11712; CYP2C9 Supersomes, luciferin-H conversion, luminescence; inhibition, % at 5 µM; 96,000 compounds, 20% hits; AID 777;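 active = blocking of liver enzyme CYP2C9 beyond about 50% at 5 µM, limit read from the data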
CYP2C19 activ: activators of human cytochrome P450 2C19. P33261. AID 1025. 96,000 tested, under 10 active. recombinant CYP2C19, luciferin-H EGE luminescence; stronger effect = higher value; 0 = fully inhibited enzyme, 1 = untreated enzyme. activation factor at 5 µM;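 active = activation factor of at least 2 at 5 µM in the primary screen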
Numbers stand for hits; - = inactive; . = no result given. An excerpt weighted towards active compounds, which were near 22% of everything screened.

SMILES	CYP2C19 inhib	CYP2C9 activ	F-actin modifier	E-sel TNF inh	CYP2C9 inh	CYP2C19 activ
CCOC(=O)c1cn(-c2nc(-c3ccc(Cl)c(Cl)c3)cs2)c2c(F)c(N3CCOCC3)c(F)cc2c1=O	-	-	-	-	-	-
CCc1cccc(OCC(=O)Nc2ccc(S(=O)(=O)Nc3ccccn3)cc2)c1	.	.	.	-	.	.
Cc1ccc(SCCNC(=O)c2ccc(C)c(S(=O)(=O)Nc3cccc(C)c3)c2)cc1	62	-	-	-	71	-
COc1cc(C(=O)Nc2ccc(-c3nc4cc(C)ccc4o3)c(O)c2)cc(OC)c1OC	-	-	-	-	-	-
Oc1ccc(C2Nc3cccc4cccc(c34)N2)c(O)c1	66	.	-	-	.	-
COCCNC(=O)C(=O)NNS(=O)(=O)c1ccc(Cl)cc1	.	.	.	-	.	.
O=C(CN1CCN(c2ccccn2)CC1)NCCc1ccccc1	-	-	-	-	-	-
Cc1cc(C(=O)OCC(=O)NCc2ccco2)c(C)o1	.	.	.	-	.	.
CCc1ccc(NC(=O)CN2CCc3ccccc3C2)cc1	92	-	-	-	90	-
CN1CC(=O)N(C)c2ncn(Cc3ccccc3)c2C1=O	-	-	-	-	-	-
O=C(Nc1cc(C(F)(F)F)ccc1-n1cncn1)c1ccc(Cl)cc1	73.5	-	.	-	-	-
O=S(=O)(Nc1cccc(-c2cn3cccnc3n2)c1)c1ccc(F)cc1	.	.	.	-	.	.
COc1ccc(N(CC(=O)Nc2cc(C)on2)S(=O)(=O)c2ccc(Cl)cc2)cc1	-	-	-	-	-	-
O=C(NCC1CC1)c1ccc(Nc2nc3ccc(Br)cc3[nH]2)cc1	-	-	-	-	69	-
COC(=O)CSc1n[nH]c(-c2ccncc2)n1	61.2	-	-	-	64.9	-
COc1ccccc1N1CCN(C(=O)CCCCn2c(=O)[nH]c3ccsc3c2=O)CC1	-	-	-	.	-	-
O=C1CC(N(Cc2ccc3c(c2)OCO3)C(=O)Nc2ccc(F)cc2)C(=O)N1c1ccccc1 (stereo not given)	-	-	-	-	-	-
O=S1(=O)CCC(NC(=S)N2CCCCCC2)C1 (stereo not given)	.	.	.	70	.	.
COc1cc(OC)cc(C(=O)N2CCN(Cc3cccc(F)c3)CC2)c1	98	-	-	-	-	-
CCCCN1CC(O)=C(c2nc3ccccc3[nH]2)C1=N	70.7	-	-	-	52.0	-
Cc1ccc(NC(=O)CN(C)Cc2nc3ccccc3c(=O)[nH]2)c(Br)c1	-	-	-	-	68	-
COc1ccc(-c2csc(NC(=O)c3ccc(S(=O)(=O)N4CCc5ccccc5C4)cc3)n2)c(OC)c1	.	.	.	-	.	.
COc1cc2c(cc1O)CCN(C(=O)c1ccco1)C2C (stereo not given)	65	-	-	-	-	-
CCC1Oc2ccc(C)cc2N(CC(=O)NCc2ccccc2OC)C1=O (stereo not given)	91	-	-	-	-	-
N=c1c2c(n(Cc3ccc(F)cc3)c3c1CCC3)CCC2	-	-	-	.	-	-
SMILES	CYP2C19 inhib	CYP2C9 activ	F-actin modifier	E-sel TNF inh	CYP2C9 inh	CYP2C19 activ
Cc1ccccc1CSc1nc2c(c(=O)[nH]1)CCC2	-	-	.	.	63	-
O=C(OCc1ccc2c(c1)OCO2)c1ccc(S(=O)(=O)N2CCCC2)cc1	82.9	-	-	-	97.4	-
COC(=O)c1cn(NC(=O)c2cnccn2)c(=O)c2ccccc12	-	-	.	-	-	-
CCc1cc(=O)oc2c(C)c(O)c(CN(C)C)cc12	-	-	-	-	-	-
CCc1c(C)nc(SCC(=O)CC(=O)OC(C)C)c(C#N)c1C	77	-	.	.	-	-
CC(=O)c1c(C)[nH]c(C(=O)OCC(=O)N2CC(=O)Nc3ccccc32)c1C	.	.	.	-	.	.
Cc1ccc(CNC(=O)CSc2nc(C)cc(C)c2C#N)cc1	57	-	-	-	-	-
Cc1cccc2cc(C#N)c(SCC(=O)N3CCC(C)CC3)nc12	-	-	-	-	58.7	-
COc1ccc(OC)c(S(=O)(=O)N2CCCCC2C(=O)N2CCN(c3ccccn3)CC2)c1 (stereo not given)	.	.	.	-	.	.
CCOc1ncccc1C(=O)OCC(=O)Nc1c(C)cccc1C	52.4	-	-	-	-	-
CCOC(=O)N1CCC(n2c(SCC(=O)NCCC3=CCCCC3)nc3ccccc3c2=O)CC1	58	-	-	-	68	-
COc1ccc(C)cc1S(=O)(=O)N(C)CC(=O)Nc1ccc2c(c1)OCO2	58	-	-	-	86	-
Cc1ccc(C(=O)NC(c2ccccc2)C(Cl)Cl)cc1 (stereo not given)	.	.	.	-	.	.

Screening results from PubChem.
